# PubChem BioAssay
# Several values for one entry are separate records, joined by “and”; a condition that tells them apart may be missing. Equal values may be shown once. Activity calls are given as the source filed them.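 Rule for the calls, unless noted: active = mean z-score across replicates of 1.96 or higher in either the MELAS or the Rieske mutant cell line; inactive = the rest.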
# Columns and labels:
# [1] = sensitizers of A549 cells to miR-34 induction, primary screen, imaging, A549 dox-inducible miR-34, nuclei and caspase counts (AID 1347080;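 active = compounds whose cell count with miR-34 switched on is under 0.7 times the count with it off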); conditions: A549 miR-34 inducible, Hoechst nuclei count, 48 h
# [2] = survival rescue of mitochondrial mutant cells in low glucose, primary screen, MELAS cybrids, Rieske KO mouse fibroblasts, CellTiter-Glo (AID 1508586);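 note: z relative to plate mean and SD of compound and empty wells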
# [3] = stronger effect = lower value, cell number ratio, induced over uninduced
# [4] = measured here: relative caspase fold change +Dox/-Dox
# [5] = measured here: total cells with miR-34 induction, stronger effect = lower value
# [6] = measured here: total cells without miR-34 induction
# [7] = MELAS cybrid survival, CellTiter-Glo 48 h, stronger effect = higher value
# [8] = Rieske KO mouse fibroblast survival, CellTiter-Glo 72 h
# Note: test concentration not given here.
SMILES,"fold change [1, 3]","fold change [1, 4]","cell count [1, 5]","cell count [1, 6]","z-score [2, 7]","z-score [2, 8]"
Cc1ccc(-n2sc(=O)n(Cc3ccc(F)cc3)c2=O)cc1,0.959 (inactive),0.337,8430,8790,-0.268 (inactive),-0.132
C=C1C(=CC=C2CCC[C@@]3(C)[C@H]2CC[C@H]3C(C)C=CC(C)C(C)C)CC(O)CC1O (some centres undefined),0.932 (inactive),0.78,7360,7890,-0.45 (inactive),1.18
Cc1ccc(C(=O)N(CCCN)C(c2oc3cc(Cl)ccc3c(=O)c2Cc2ccccc2)C(C)C)cc1 (centres undefined),0.942 (inactive),0.732,1220,1290,2.62 (active),0.0146
OCc1ccc(OC2OC(CO)C(O)C(O)C2O)cc1 (centres undefined),0.984 (inactive),0.233,8280,8420,-0.247 (inactive),-0.122
O=C(C=Cc1ccc(O)c(O)c1)OCCc1ccccc1,1.02 (inactive),0.387,7430,7300,-0.587 (inactive),-2.25
CC(C)=CCC[C@](C)(OC1OC(COC2OCC(O)C(O)C2O)C(O)C(O)C1O)C1CC[C@]2(C)[C@@H]1C(O)C[C@H]1[C@@]3(C)CCC(OC4OC(CO)C(O)C(O)C4O)C(C)(C)[C@@H]3CC[C@]12C (some centres undefined),0.96 (inactive),0.422,7600,7910,-0.238 (inactive),0.0165
CC(=O)O[C@@]1(C(C)=O)CC[C@H]2[C@@H]3C=C(Cl)C4=CC(=O)C5CC5[C@]4(C)[C@@H]3CC[C@@]21C (some centres undefined),0.94 (inactive),0.713,7720,8210,-0.351 (inactive),0.528
C#CCC(c1nc2cc(Cl)ccc2c(=O)n1Nc1ccccc1)N(CCCN)C(=O)c1cccc(Cl)c1F (centres undefined),0.689 (active),0.42,882,1280,1.61 (inactive),0.152
Cc1cc(N2CCOCC2)cc2[nH]c(-c3c(NCC(O)c4cccc(Cl)c4)cc[nH]c3=O)nc12 (centres undefined),1.08 (inactive),0.775,928,858,-0.143 (inactive),-0.73
c1ccc(NCc2ccc(CNc3ccccn3)cc2)nc1,0.944 (inactive),0.525,7360,7790,-0.161 (inactive),-0.0229
CC1(C)S[C@H]2C(NC(=O)C(N)c3ccc(O)cc3)C(=O)N2C1C(=O)O (some centres undefined),1.01 (inactive),0.573,8190,8150,-0.00212 (inactive),-0.0136
COc1cc(CCc2cc(NC(=O)c3ccc(N4CC(C)NC(C)C4)cc3)n[nH]2)cc(OC)c1 (centres undefined),0.767 (inactive),0.948,4590,5980,-0.509 (inactive),-1.9
CC1(C)SC2C(NC(=O)C(C(=O)O)c3ccsc3)C(=O)N2C1C(=O)O (centres undefined),0.763 (inactive),0.814,7330,9600,-0.203 (inactive),-0.146
Cc1ccc(S(=O)(=O)n2c(N)nc3ccccc32)cc1,1.01 (inactive),0.588,6490,6440,-0.425 (inactive),-0.074
CC(=CC(=O)Nc1ccccc1C(=O)O)c1ccc2ccccc2c1,0.983 (inactive),1.42,7300,7430,-0.436 (inactive),0.934
CCC(C)(C)c1ccc(CC(C)CN2CC(C)OC(C)C2)cc1 (centres undefined),0.944 (inactive),0.765,8210,8700,-0.433 (inactive),0.477
C#C[C@@]1(O)CC[C@H]2[C@@H]3CCC4=CC(=O)CC[C@@H]4[C@@H]3CC[C@@]21CC,0.929 (inactive),0.428,7310,7880,-0.214 (inactive),0.0474
CC(C)(Oc1ccc(Cl)cc1)C(=O)OCCOC(=O)c1cccnc1,0.919 (inactive),0.391,8570,9330,-0.212 (inactive),-0.266
CN(C)C1C(=O)C(C(N)=O)=C(O)[C@@]2(O)C(=O)C3=C(O)c4c(O)ccc(Cl)c4C(O)[C@H]3C[C@@H]12 (some centres undefined),0.836 (inactive),1.66,6970,8340,3.28 (active),5.13
COC(c1ccccc1)(c1ccccc1)C(Oc1nc(C)cc(C)n1)C(=O)O (centres undefined),0.951 (inactive),0.955,7820,8220,-0.106 (inactive) and 0.539 (inactive),0.0441 and -0.167

SMILES,"fold change [1, 3]","fold change [1, 4]","cell count [1, 5]","cell count [1, 6]","z-score [2, 7]","z-score [2, 8]"
COc1cc(C2Oc3cc(C4Oc5cc(O)cc(O)c5C(=O)C4O)ccc3OC2CO)ccc1O (centres undefined),0.923 (inactive),0.695,9600,10400,-0.412 (inactive),0.872
O=C(O)C(S)=Cc1c[nH]c2ccc(F)cc12,0.952 (inactive),0.47,7180,7550,-0.325 (inactive),-0.491
COC1C[C@H]2CCC(C)[C@@](O)(O2)C(=O)C(=O)N2CCCC[C@H]2C(=O)OC(C(C)CC2CCC(OP(C)(C)=O)C(OC)C2)CC(=O)C(C)C=C(C)C(O)C(OC)C(=O)C(C)CC(C)C=CC=CC=C1C (some centres undefined),1.07 (inactive),0.835,4570,4270,0.709 (inactive),1.92
CC(C)CC(NC(=O)CNC(=O)c1cc(Cl)ccc1Cl)B(O)O (centres undefined),0.948 (inactive),1.44,1800,1900,-0.0464 (inactive),-3.37
O=C(NCc1ccc(Oc2ccccc2)cc1)c1nc(-c2cc(Br)c(O)c(Br)c2)no1,0.903 (inactive),0.842,7380,8170,-0.2 (inactive),-0.275
CC(C)(C)c1cc(C=C(C#N)C(N)=S)cc(C(C)(C)C)c1O,0.89 (inactive),0.706,3790,4260,-0.383 (inactive),-0.375
C[C@@]12CCC3=C4CCC(=O)C=C4CC[C@H]3[C@@H]1CC[C@@]2(O)CC#N,0.908 (inactive),0.868,7270,8010,-0.385 (inactive),0.301
CCCC(=O)O[C@@]1(C(=O)COC(C)=O)CC[C@H]2[C@@H]3CC(F)C4=CC(=O)C=C[C@]4(C)[C@]3(F)C(O)C[C@@]21C (some centres undefined),0.767 (inactive),1.77,5160,6730,-0.0529 (inactive),-0.145
COc1cccc2c1C(=O)c1c(O)c3c(c(O)c1C2=O)C[C@@](O)(C(C)=O)CC3O[C@H]1CC(N)C(O)C(C)O1 (some centres undefined),0.959 (inactive),0.948,2300,2390,2.59 (active),-0.443
O=C(O)CCCCC1SC[C@@H]2NC(=O)N[C@H]12 (some centres undefined),0.883 (inactive),0.431,8160,9250,-0.0238 (inactive),-0.137
CCC(NC(=O)C(C)NC)C(=O)N1CC(O)CC1Cc1c(-c2[nH]c3cc(F)ccc3c2CC2CC(O)CN2C(=O)C(CC)NC(=O)C(C)NC)[nH]c2cc(F)ccc12 (centres undefined),0.946 (inactive),0.86,9020,9540,-0.425 (inactive),-0.265
CCC(C)(C)C(=O)OC1CC(C)C=C2C=CC(C)C(CC[C@@H]3CC(O)CC(=O)O3)[C@H]21 (some centres undefined),1.33 (inactive),0.766,2960,2220,1.26 (inactive),-1.5
CC1(C)OC2C[C@H]3[C@@H]4CCC5=CC(=O)C=C[C@]5(C)[C@]4(F)C(O)C[C@]3(C)[C@@]2(C(=O)CO)O1 (some centres undefined),0.812 (inactive),1.01,5100,6270,-0.349 (inactive),-0.501
COc1cc(=C2C=c3ccccc3=N2)[nH]c1=Cc1[nH]c(C)cc1C,1.1 (inactive),0.895,1770,1620,2.25 (active),-2.31
CC1(C)S[C@H]2C(NC(=O)C(NC(=O)N3CCN(S(C)(=O)=O)C3=O)c3ccccc3)C(=O)N2C1C(=O)O (some centres undefined),0.882 (inactive),0.658,7720,8750,-0.292 (inactive),-0.225
N#CC(=C(N)Sc1ccc(N)cc1)c1ccccc1C(F)(F)F,0.906 (inactive),0.881,4690,5170,-0.31 (inactive),0.82
O=C(O)CC1CC(c2ccccc2)=NO1 (centres undefined),0.969 (inactive),0.43,8760,9040,-0.328 (inactive),0.698
CC1COC2=C1C(=O)C(=O)c1c2ccc2c1CCCC2(C)C (centres undefined),1.09 (inactive),0.507,2070,1890,-0.382 (inactive),-0.5
CN(C)C(CCOc1cccc2ccccc12)c1ccccc1 (centres undefined),0.873 (inactive),1.7,6850,7850,-0.416 (inactive),0.392
